# TRHR ag = activates the human TRH receptor; P34981; TRHR cells, calcium flux fluo-8, FDSS agonist mode; activation, % at 2 µM; actives 0.18% (n = 360,000)
#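 Fluo-8-loaded TRHR cells; 10 s baseline, compound added, kinetic Ca2+ fluorescence read 1/s, agonist mode.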
# D1 agonist = activates the human D1 dopamine receptor; HEK293 T-REx D1 cells, calcium flux, agonist mode; AID 504660; actives 1% (n = 360,000); activation, % at 2 µM
# Target sequence (P21728 whole entry, looked up): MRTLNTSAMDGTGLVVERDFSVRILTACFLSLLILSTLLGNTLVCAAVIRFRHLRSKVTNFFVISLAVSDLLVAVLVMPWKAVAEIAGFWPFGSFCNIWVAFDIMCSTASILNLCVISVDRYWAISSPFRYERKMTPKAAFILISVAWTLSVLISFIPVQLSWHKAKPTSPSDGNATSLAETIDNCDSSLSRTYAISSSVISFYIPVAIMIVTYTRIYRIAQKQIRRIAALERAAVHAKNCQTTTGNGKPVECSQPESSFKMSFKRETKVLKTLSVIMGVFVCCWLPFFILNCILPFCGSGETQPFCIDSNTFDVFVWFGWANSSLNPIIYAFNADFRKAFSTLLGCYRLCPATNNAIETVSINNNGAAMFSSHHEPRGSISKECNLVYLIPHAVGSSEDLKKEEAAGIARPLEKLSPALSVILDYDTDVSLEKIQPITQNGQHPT
#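 Tetracycline-induced HEK293 TREx D1 cells, force-coupled to calcium signalling, were dye-loaded with a no-wash calcium kit. Compound was pin-added after a 10 s baseline. Fluorescence was read kinetically at 1 cycle/s for 180 s, with calcium rises flagged as agonism.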
# D1 PAM = human D1 dopamine receptor positive modulation. potentiation, % at 10 µM. P21728. actives 0.036% (n = 360,000). HEK293 TREx D1 cells, calcium flux, dopamine EC20 potentiation; in the data active means potentiation above about 30%
# D1 antag = blocks dopamine activation of the human D1 receptor; P21728; actives 3.2% (n = 360,000); HEK293 TREx D1 cells, calcium flux, dopamine EC80; hits give low values; activity change, negative = inhibition, % at 10 µM; in the data active means activity change below about -30%
#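 Calcium flux readout: force-coupled, inducible Hek293 Trex D1 line, cells induced overnight at 30 C with tetracycline, dye-loaded 30–90 min at RT. Antagonism scored against EC80 dopamine challenge given 180 s after compound.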
# TRHR PAM = TRH receptor (human) allosteric enhancement; enhancement, % at 2 µM; P34981; TRHR cells, fluo-8 calcium fluorescence, EC20 TRH enhancement; actives 0.66% (n = 360,000); in the data active means enhancement above about 30%
#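 TRHR-expressing cells loaded with fluo-8 calcium dye were read kinetically (ex 480/em 530) during compound addition, then stimulated with an EC20 of TRH (10 nM final). Enhancement of the Gq-mediated intracellular calcium response was scored.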
# Numbers stand for hits; i = inactive; nt = no result given; ! = not confirmed by another sample. Shown are actives, neighbours in structure and some others; about 4.6% of the full set was active somewhere. Unless noted, no stated cut-off is given here; in the data, active means activation above about 30%; inactive means the rest.
SMILES,TRHR ag,D1 agonist,D1 PAM,D1 antag,TRHR PAM
CN(CC(=O)Nc1ccc(S(=O)(=O)N2CCCC2)cc1)Cc1c(F)cccc1Cl,i,i,i,-32,i
COc1ccc(NC(=O)Nc2nnc(N(C)C3CCCCC3)s2)c(OC)c1,i,i,i,i,i
CCN1CCc2c(sc(-n3cccc3)c2C(C)NC(=O)Nc2ccc(Br)cc2)C1 (centres undefined),i,i,i,i,i
CCN1CCN(S(=O)(=O)c2ccc(OC)c(NC(=O)c3ccccc3)c2)CC1,i,i,i,-48.1,i
CC(C)C(NC(=O)c1ccccc1Br)c1ccccc1 (centres undefined),i,i,i,i,i
O=C(/C=C/c1ccc([N+](=O)[O-])cc1)NCCSc1ccccc1,i,i,i,-30,i
Cn1cc(C(=O)Nc2ccc3c(c2)CCC3)cn1,i,i,i,-30.7,i
Cc1ccc(OCC(=O)O/N=C(\N)c2ccccn2)cc1C,i,i,i,-44,i
Cc1ccc(S(=O)(=O)N2CCN(C(=O)COC(=O)CCOc3cc(C)ccc3C)CC2)cc1,i,i,i,i,i
Cn1nc(C(F)(F)F)c(CO)c1Sc1ccc(F)cc1,i,i,i,i,30
O=C(NCC(c1cccnc1)N1CCN(c2ccccc2F)CC1)c1ccccc1 (centres undefined),i,i,i,-31.8,i
COc1ccc(CNC(=O)CN(c2ccccc2OC)S(=O)(=O)c2ccc(C)cc2)cc1,i,44,i,-32,i
Cc1oc2ncnc(N3CCOCC3)c2c1C(=O)NCc1ccccc1,i,i,i,i,i
Cc1ccc(N2CCN(C(=O)c3cnn(-c4ccc(C)c(C)c4)c3C3CCNCC3)CC2)c(C)c1,i,82,i,i,i
O=C(O)c1nn(-c2cccc(Cl)c2)c(=O)cc1O,i,i,i,-44.5,i
COc1cccc(CNS(=O)(=O)c2cc3[nH]c(=O)c(=O)[nH]c3cc2C)c1,i,i,i,i,31
CCn1c(SCC(=O)Nc2cc(Cl)ccc2OC)nc2c([nH]c3ccccc32)c1=O,i,i,i,i,i
Cn1c(N)c(-c2ccccc2)c2ccc([N+](=O)[O-])cc2c1=O,i,242,i,i,i
COc1cccc(C2CC(=O)Nc3cc(OC)c(OC)c(OC)c32)c1OC(C)C (centres undefined),i,i,i,i,i
CCOC(=O)c1oc2cc(OC(C)=O)ccc2c(=O)c1-c1ccc(OC)c(OC)c1,i,i,i,i,i
CCN(CC)S(=O)(=O)c1ccc(C(=O)/C=C/c2ccc(-c3ccc([N+](=O)[O-])cc3)o2)cc1,i,i,i,-54,i
CCOC(=O)/C(C#N)=C\c1ccc(N2CCN(C/C=C/c3ccccc3)CC2)cc1,i,109,i,i,i
Cc1ccnc(NC(=O)c2c(C)oc3ncn(CC(C)C)c(=O)c23)c1,i,i,i,i,i
COc1ccc(OCC2NCCc3cc(OC)c(OC)cc32)cc1 (centres undefined),i,i,i,i,i
O=C(Nc1cccnc1)Nc1cc(Cl)cc(Cl)c1,i,i,i,-33,i
SMILES,TRHR ag,D1 agonist,D1 PAM,D1 antag,TRHR PAM
O=C(CCn1ccc2cc(S(=O)(=O)N3CCCC3)ccc21)NCc1cccc(F)c1,i,i,i,-32.6!,i
COc1ccc2c(c1)nc(SCC(=O)C(C)(C)C)n2C,i,i,i,i,i
O=C(NC(=S)NCc1cccnc1)c1cc2ccccc2o1,i,i,i,i,i
O=C(NCCc1ccccc1)C(=O)Nc1nccs1,i,32.6,i,i,i
CCN1c2ccccc2-c2nc(SCC(=O)Nc3c(C)cc(C)cc3C)ncc2S1(=O)=O,i,i,i,i,i
Cc1ccccc1Cn1c(COc2ccc(Cl)cc2)nc2ccccc21,i,62,i,-65,i
COc1ccccc1CNS(=O)(=O)c1c(C)nc2sc(C)cn2c1=O,i,i,i,i,i
CCOc1ccc(C(=O)NCCn2cc(SCC(=O)NCCc3ccc(OC)c(OC)c3)c3ccccc32)cc1,i,i,i,i,i
NCC/C=C1/c2ccccc2CSc2ccccc21,i,i,i,i,i
CC(=O)Nc1ccc(C)cc1-c1nc2ccccc2n(CC(=O)Nc2cc(Cl)ccc2C)c1=O,i,i,i,i,i
CCN(CC)c1ccc2nc3c4ccccc4c(=O)cc-3oc2c1,i,42,i,i,i
COc1ccc(-c2nc(CN3CCC(C(=O)NCc4ccc(C)cc4)CC3)c(C)o2)cc1OC,i,i,i,-31.0,i
Cc1ccc(NC(=O)CSc2nnc(C)n3c2cc2sccc23)c(C)c1,i,i,i,i,i
O=C(CCC1N=C2c3ccccc3N=C(SCc3ccccc3F)N2C1=O)NC1CCCCC1 (centres undefined),i,i,i,i,i
CC1CCCCN1Cc1c(O)ccc2c(=O)c(-c3nc4ccccc4s3)coc12 (centres undefined),i,i,i,i,32
O=C(O)c1ccc(N/N=C/C2=C(N3CCOCC3)C(=C\c3ccccc3)/CC2)cc1,i,83,i,i,i
CCc1ccc(OCC(=O)NCc2nc(-c3cccc(C)c3)no2)c(Br)c1,i,38.1,i,i,i
CC(C)(C)N(Cc1ccccc1)C(=O)COC(=O)c1ccccc1SCC(=O)N1CCCC1,i,i,i,-37.6,i
Cc1ccc(-n2nnc3c(=O)n(CC(=O)NCc4ccccc4)cnc32)cc1,i,i,i,i,i
O=C(CNC(=O)c1ccc(C(F)(F)F)cc1)OC(C(=O)Nc1cc(C(F)(F)F)ccc1Cl)c1ccccc1 (centres undefined),i,i,i,i,i
CCOC(=O)c1sc(NC(=O)c2c(C)nn(Cc3ccccc3)c2C)cc1C,i,i,i,-45,i
Cc1cccc(-n2c(N)c(-c3nc4ccccc4n3C)c3nc4ccccc4nc32)c1,i,60,i,i,i
COc1ccc(-c2nc(SCC(=O)Nc3ccc4c(c3)OCO4)c(-c3ccc(F)cc3)[nH]2)cc1OC,i,i,i,-35.5,i
CCC(Sc1nc2ccccc2c2nc(CCn3c(C)nc4ccccc43)nn12)C(=O)Nc1ccc(F)cc1 (centres undefined),i,i,i,-41.9,i
COc1ccc(C(=O)N=C2SC3CS(=O)(=O)CC3N2Cc2ccc(OC)c(OC)c2)cc1 (centres undefined),i,i,i,i,i
COc1ccc(C2C=C(c3ccc(C)cc3)Nc3ncnn32)cc1 (centres undefined),i,i,i,i,i
CCN1CCN(S(=O)(=O)c2ccc(Cl)c(C(=O)Nc3ccccc3N3CCOCC3)c2)CC1,i,i,i,i,i
Cc1c(NC(=O)C(F)(F)F)ccc2nc3c(=O)n(C)c(=O)n(C)c3nc12,i,i,i,i,i
Cc1ccc(C)c(OCC(=O)Nc2ccc(S(=O)(=O)Nc3onc(C)c3C)cc2)c1C,i,i,i,i,i

# Bioassay records from PubChem BioAssay.
